Results as given in PubChem BioAssay (NCATS).
Inconclusive results are not listed. Activity calls are given as the source filed them. Unless noted, calls follow the shape of the dose curve; as a rule, active = well fitted inhibition curve with a large enough effect; inconclusive = small, poorly fitted or top-dose-only effect; inactive = flat fitted curve, though single readings scatter.

How the values were obtained:
[1] = qHTS drug screen for cell cycle checkpoint inhibitors in PARPi-resistant BRCA-mutant ovarian cancer cell lines. (AID 1963452; calls by dose curve); settings: PEO1/OlaR viability, CellTiter-Glo luminescence, 96 h; for Z-AUC: stronger effect = lower value
In short: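 PEO1, PEO4 and PEO1/OlaR ovarian cancer cells, 600 per well, exposed 96 h at 37C to a dilution series. Viability read by CellTiter-Glo luminescence, normalized to DMSO and empty wells; activity summarized as Z-AUC.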

[2] = qHTS for identification of novel therapeutic agents for treatment of microphthalmiaassociated transcription factor (MiT) renal cell carcinoma (RCC) (AID 1963991; calls by dose curve;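 as to z-score: curves scaled with 100% = DMSO viability and 0% = empty wells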); settings: CellTiter-Glo, 48 h; for z-score: stronger effect = lower value
In short: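 UOK109/UOK124/UOK145 (TFE3 fusions, three partners); 500 cells/well; MIPE v4.0, 1912 cpds, 11 conc.; 48 h, 37 C; CellTiter-Glo, 15 min RT; lum. Norm.: DMSO 100%, empty 0%.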

[3] = qHTS profiling for inhibitors of Plasmodium falciparum proliferation (AID 504749); also: nearly all actives have a fitted effect of over 60% in size;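 as to activity, negative = inhibition: 0% = DMSO vehicle and full inhibition = artemisinin control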; settings: P. falciparum in erythrocytes, SYBR Green DNA, 72 h
In short: (§1)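 P. falciparum-infected erythrocytes (0.3% parasitemia, 2.5% hematocrit final) were exposed to compounds for 72 h at 37 C in 5% CO2, then lysed with SYBR Green buffer overnight at room temperature; parasite DNA fluorescence was normalized to artemisinin and DMSO controls.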

3D7 = experiment: as above; settings: P. falciparum in erythrocytes, SYBR Green DNA, 72 h; series mostly up to 28.7 µM
In short: as §1

7G8 = experiment: as above; settings: P. falciparum in erythrocytes, SYBR Green DNA, 72 h; series mostly up to 28.7 µM
In short: as §1

AA1029 = experiment: as above; settings: P. falciparum in erythrocytes, SYBR Green DNA, 72 h; series mostly up to 28.7 µM
In short: as §1

AS120 = experiment: as above; settings: P. falciparum in erythrocytes, SYBR Green DNA, 72 h; series mostly up to 28.7 µM
In short: as §1

ATS189 = experiment: as above; settings: P. falciparum in erythrocytes, SYBR Green DNA, 72 h; series mostly up to 28.7 µM
In short: as §1

[4] = measured here: PEO1 parental Z-AUC
[5] = TFE3-RCC UOK109 viability, measured here: UOK109 Z-AUC
[6] = TFE3-RCC viability, measured here: UOK124 Z-AUC
[7] = TFE3-RCC viability, measured here: UOK145 Z-AUC
[8] = at 12.8 µM (top of the series), parasite line A
[9] = at 12.8 µM (top of the series), parasite line B
[10] = at 28.7 µM (top of the series), parasite line A
[11] = at 28.7 µM (top of the series), parasite line B
Potency is read from the fitted curve at half-maximal effect.

CC(=O)Nc1ccc(O)cc1
Z-AUC [1]: 0.911 (inactive) | Z-AUC [1, 4]: 0.308 | Z-AUC ([1]; measured here: PEO4 Z-AUC): 0.415 | z-score [2, 5]: 1.26 | z-score [2, 6]: 0.904 | z-score [2, 7]: 0.696

CCOc1cc(CC(=O)N[C@@H](CC(C)C)c2ccccc2N2CCCCC2)ccc1C(=O)O
Z-AUC [1]: 0.686 (inactive) | Z-AUC [1, 4]: 0.341 | Z-AUC ([1]; measured here: PEO4 Z-AUC): 0.628 | z-score [2, 5]: 0.724 | z-score [2, 6]: 0.688 | z-score [2, 7]: 0.737 | activity, negative = inhibition [3, 8]: 4.74% (inactive) | activity, negative = inhibition [3, 9]: 10.7% (inactive) | Potency (3D7): inactive | Potency (7G8): inactive | Potency (AA1029): inactive | Potency (AS120): inactive | Potency (ATS189): inactive

O=C1c2c(O)cc(O)cc2OC(c2ccc(O)c(O)c2)C1O (configuration not stated)
Z-AUC [1]: -0.835 (inactive) | Z-AUC [1, 4]: -0.249 | Z-AUC ([1]; measured here: PEO4 Z-AUC): -0.326 | z-score [2, 5]: -0.477 | z-score [2, 6]: 0.528 | z-score [2, 7]: 0.535

CCCCN(CCCC)CCC(O)c1cc2c(Cl)cc(Cl)cc2c2cc(C(F)(F)F)ccc12 (configuration not stated)
Z-AUC [1]: -0.995 (inactive) | Z-AUC [1, 4]: -1.16 | Z-AUC ([1]; measured here: PEO4 Z-AUC): -0.882 | z-score [2, 5]: 0.318 | z-score [2, 6]: 0.539 | z-score [2, 7]: 0.552 | Potency ([3]; parasite line A): 7.9 nM (active) | Potency ([3]; parasite line B): 5.6 nM (active) | Potency (3D7): 3.2 nM (active) | Potency (7G8): 1.1 nM (active) | Potency (AA1029): 6.3 nM (active) | Potency (AS120): 5.6 nM (active) | Potency (ATS189): 5.6 nM (active)

Nc1cc(C(Cl)=C(Cl)Cl)c(S(N)(=O)=O)cc1S(N)(=O)=O
Z-AUC [1]: 1.44 (inactive) | Z-AUC [1, 4]: 1.19 | Z-AUC ([1]; measured here: PEO4 Z-AUC): 1.34 | z-score [2, 5]: 1.83 | z-score [2, 6]: 0.22 | z-score [2, 7]: 0.781 | activity, negative = inhibition [3, 8]: -2.96% (inactive) | activity, negative = inhibition [3, 9]: 1.59% (inactive) | Potency (3D7): inactive | Potency (7G8): inactive | Potency (AA1029): inactive | Potency (ATS189): inactive

Cc1ccc(C(=O)c2cc(O)c(O)c([N+](=O)[O-])c2)cc1
Z-AUC [1]: -0.393 (inactive) | Z-AUC [1, 4]: -0.655 | Z-AUC ([1]; measured here: PEO4 Z-AUC): -0.817 | z-score [2, 5]: 0.222 | z-score [2, 6]: 0.88 | z-score [2, 7]: 0.533

O=C(NCCO[N+](=O)[O-])c1cccnc1
Z-AUC [1]: -0.64 (inactive) | Z-AUC [1, 4]: -0.487 | Z-AUC ([1]; measured here: PEO4 Z-AUC): -0.272 | z-score [2, 5]: 1.2 | z-score [2, 6]: 0.824 | z-score [2, 7]: 0.646 | activity, negative = inhibition [3, 10]: 22.6% (inactive) | activity, negative = inhibition [3, 11]: 3.27% (inactive) | Potency (3D7): inactive | Potency (7G8): inactive | Potency (AA1029): inactive | Potency (AS120): inactive | Potency (ATS189): inactive

CC(=O)NC[C@H]1CN(c2ccc(N3CCOCC3)c(F)c2)C(=O)O1
Z-AUC [1]: -0.303 (inactive) | Z-AUC [1, 4]: -0.362 | Z-AUC ([1]; measured here: PEO4 Z-AUC): -0.619 | z-score [2, 5]: -0.988 | z-score [2, 6]: 0.658 | z-score [2, 7]: 1.47

Cc1cc2c(s1)Nc1ccccc1N=C2N1CCN(C)CC1
Z-AUC [1]: -0.767 (inactive) | Z-AUC [1, 4]: -0.886 | Z-AUC ([1]; measured here: PEO4 Z-AUC): -0.45 | z-score [2, 5]: 0.52 | z-score [2, 6]: 0.714 | z-score [2, 7]: 0.593 | activity, negative = inhibition [3, 10]: 6.07% (inactive) | activity, negative = inhibition [3, 11]: 8.04% (inactive) | Potency (3D7): inactive | Potency (AA1029): inactive | Potency (AS120): inactive | Potency (ATS189): inactive

CCN(CC)CCOc1ccc(Nc2ncc3cc(-c4c(Cl)cccc4Cl)c(=O)n(C)c3n2)cc1
Potency [1]: 155 nM (active) | Z-AUC [1, 4]: -1.55 | Z-AUC ([1]; measured here: PEO4 Z-AUC): -1.25 | Potency ([2]; TFE3-RCC UOK109 viability, active = Z-AUC below -0.8 in all three lines): 11.8 nM (active) | z-score [2, 5]: -2.53 | z-score [2, 6]: -3.17 | z-score [2, 7]: -2.04

O=c1c(O)c(-c2cc(O)c(O)c(O)c2)oc2cc(O)cc(O)c12
Z-AUC [1]: 1.5 (inactive) | Z-AUC [1, 4]: 1.23 | Z-AUC ([1]; measured here: PEO4 Z-AUC): 1.17 | z-score [2, 5]: 0.252 | z-score [2, 6]: 0.375 | z-score [2, 7]: -0.367

CC(C)Oc1ccc2c(=O)c(-c3ccccc3)coc2c1
Z-AUC [1]: 0.208 (inactive) | Z-AUC [1, 4]: -0.757 | Z-AUC ([1]; measured here: PEO4 Z-AUC): -0.189 | z-score [2, 5]: 0.973 | z-score [2, 6]: 0.495 | z-score [2, 7]: -0.312

O=C(O)CCNC(=O)c1ccc(N=Nc2ccc(O)c(C(=O)O)c2)cc1
Z-AUC [1]: -0.101 (inactive) | Z-AUC [1, 4]: 0.264 | Z-AUC ([1]; measured here: PEO4 Z-AUC): 0.361 | z-score [2, 5]: 1.03 | z-score [2, 6]: 0.51 | z-score [2, 7]: 0.488 | activity, negative = inhibition [3, 10]: 4.07% (inactive) | activity, negative = inhibition [3, 11]: 9.54% (inactive) | Potency (3D7): inactive | Potency (7G8): inactive | Potency (AA1029): inactive | Potency (AS120): inactive | Potency (ATS189): inactive

O=C(O)c1cc(=O)c2c(OCC(O)COc3cccc4oc(C(=O)O)cc(=O)c34)cccc2o1
Z-AUC [1]: 1.18 (inactive) | Z-AUC [1, 4]: 1.06 | Z-AUC ([1]; measured here: PEO4 Z-AUC): 1 | z-score [2, 5]: 0.209 | z-score [2, 6]: 0.177 | z-score [2, 7]: -0.326 | activity, negative = inhibition [3, 10]: 8.12% (inactive) | activity, negative = inhibition [3, 11]: 15.8% (inactive) | Potency (3D7): inactive | Potency (7G8): inactive | Potency (AA1029): inactive | Potency (AS120): inactive | Potency (ATS189): inactive
